Bioassay records: PubChem, several laboratories
Only some compounds are listed: those with a hit (about 4% of all), similar ones and a draw of the others.
FBA Mtb inh – inhibits M. tuberculosis FBA enzyme; purified M. tuberculosis FBA, fluorescence read-out; inhibition, % at 1 µM; actives 2.3% (n = 360,000); AID 588726; in the data active = inhibition above about 27%
Rv3671c inh – Rv3671c (M. tuberculosis) protease inhibition | P9WHR9 | inhibition, % at 5.96 µM | actives 0.048% (n = 320,000);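 also: extracellular domain of Rv3671c used as enzyme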
Mtb UGM inh – inhibitors of M. tuberculosis UDP-galactopyranose mutase; P9WIQ1; purified UGM, fluorescence polarization probe displacement; inhibition, % at 10 µM; actives 0.06% (n = 320,000); in the data active = inhibition above about 10%, passing the limit was not always enough
Target sequence (P9WIQ1 whole entry, looked up): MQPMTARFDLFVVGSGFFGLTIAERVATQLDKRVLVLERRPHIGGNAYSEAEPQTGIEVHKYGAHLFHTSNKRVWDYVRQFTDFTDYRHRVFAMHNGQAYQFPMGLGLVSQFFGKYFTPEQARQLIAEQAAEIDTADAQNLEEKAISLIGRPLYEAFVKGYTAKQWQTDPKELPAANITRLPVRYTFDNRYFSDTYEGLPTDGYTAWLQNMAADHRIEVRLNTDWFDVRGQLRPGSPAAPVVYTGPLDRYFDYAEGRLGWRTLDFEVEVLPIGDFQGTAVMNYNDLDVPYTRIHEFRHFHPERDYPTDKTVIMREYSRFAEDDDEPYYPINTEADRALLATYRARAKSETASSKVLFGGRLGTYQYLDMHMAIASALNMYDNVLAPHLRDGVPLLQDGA
Mtb bLac sens – beta-lactam sensitization of Mtb H37Rv. inhibition, % at 25 µM. M. tuberculosis H37Rv growth with meropenem, percent inhibition. actives 0.27% (n = 330,000). AID 434955; call rule not given here;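 also: growth measured after seven days incubation then overnight dye step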
RecA intein inh – inhibitors of M. tuberculosis RecA intein splicing; P9WHJ3; cell-free RecA intein splicing, fluorescence; inhibition, % (concentration not given with the values); actives 0.75% (n = 290,000); AID 2221; in the data active = inhibition above about 30%
GDH-TPI inh – counter-screen for M. tuberculosis FBA inhibitors: GDH-TPI coupled enzymes; inhibition, % at 4.8 µM; GDH-TPI coupled enzyme counterscreen, NADH absorbance; actives 1.2% (n = 360,000); in the data active = inhibition above about 30%
Rv3671c confirm – confirmation of M. tuberculosis Rv3671c protease inhibitors; shares compounds with Rv3671c inh; inhibition, % at 5.96 µM; actives 40% (n = 140); AID 2761
DNA intercal FP – DNA intercalation detected by acridine orange polarization counter-screen. AC50, µM. shares compounds with Mtb UGM inh. acridine orange-DNA binding, fluorescence polarization. actives 60% (n = 35). AID 463198;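 active = fitted AC50 no greater than ten times the top concentration tested, cut at about 17 µM in these data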
Hits are given with their value; n = inactive; u = inconclusive; x = no result given. Rule as the data show it, unless noted: active = inhibition above about 38%; inactive = the rest.

SMILES | FBA Mtb inh | Rv3671c inh | Mtb UGM inh | Mtb bLac sens | RecA intein inh | GDH-TPI inh | Rv3671c confirm | others
CC(=O)N1CCCC1C(=O)O (stereo not drawn) | n | x | x | x | x | n | x
C=CCCC(=O)N1CCCC(C(=O)c2cccc(OC)c2)C1 (stereo not drawn) | n | n | n | n | n | n | x
Cc1cc(OC(=O)c2ccco2)c2c(C)cc(=O)oc2c1 | n | 47 | n | n | n | n | 74
O=C(N/N=C/c1cc(Br)c(O)c(Br)c1O)c1ccc2c(c1)OCCO2 | n | 42 | n | n | n | 31 | n
Cc1cccc(/C=N\Nc2nnc(-c3ccccc3)c(=O)[nH]2)c1 | n | n | n | n | n | n | x
NS(=O)(=O)c1ccc(Nc2nc(-c3ccc(O)cc3)cs2)cc1 | n | n | n | n | n | n | x
COc1cccc(-c2csc3ncnc(Sc4nnnn4C)c23)c1 | n | n | n | n | x | n | x
O=C(NCC1CCCO1)c1onc(CSc2ccc(Cl)cc2)c1C(=O)O (stereo not drawn) | n | 84 | n | n | n | n | n
Cc1cccc2c(=O)oc(-c3ccccc3Cl)nc12 | n | 51 | n | n | n | n | 72
CC1=C(C(N)=O)C(c2ccccc2)n2nc(-c3cccc(C)c3)nc2N1 (stereo not drawn) | n | 65 | n | n | n | n | 60
Cc1nn(C)c(C)c1N1C(=O)c2cccc3c(N)ccc(c23)C1=O | n | n | 68 | n | x | n | x | DNA intercal FP=6.1
CCOC(=O)NC(=O)/C(C#N)=C\Nc1sccc1C(=O)OC | n | 41 | n | n | n | n | n
Cc1ccc(-n2c(SCC(=O)Nc3ccc4c5c(cccc35)CC4)nc(O)cc2=O)cc1 | n | 45 | n | n | n | n | n
Cc1ccccc1Nc1nc(N)c2ccccc2n1 | n | n | n | n | n | n | x
O=C(NCC1(N2CCCCC2)CCCCC1)c1ccc(NS(=O)(=O)c2ccccc2)cc1 | n | n | n | n | n | n | x
CC(C)Oc1ccc(CCC(=O)N/N=C/c2ccc3c(c2)OCO3)cc1 | n | 38 | n | n | n | n | n
Cc1ccc(-n2c(=O)cc(N3CCN(C(=O)c4ccco4)CC3)[nH]c2=O)cc1 | n | n | n | n | n | n | x
Cc1ccc(CC2CC(=O)N(CC(=O)O)C2=O)cc1 (stereo not drawn) | n | n | n | n | n | n | x
N=C1CCCN1CC(=O)c1cccs1 | n | n | n | n | n | n | x
CCOC(=O)/C(C#N)=C/c1ccc(N2CCN(C)CC2)cc1 | n | n | n | n | n | n | x
CCOC(=O)C1=C(COC(=O)c2cccnc2Cl)NC(=O)NC1C (stereo not drawn) | n | n | n | n | n | n | x
Cc1ccc(Cl)cc1N1CCN(C(=O)C2CCN(S(C)(=O)=O)CC2)CC1 | n | n | n | n | n | n | x | DNA intercal FP=n
CC12CCC(=O)N1C(C(=O)Nc1cc(C(F)(F)F)ccc1N1CCCCC1)CS2 (stereo not drawn) | n | 40 | n | n | n | n | n
CN(Cc1ccccc1C#N)S(=O)(=O)c1cccs1 | n | n | n | n | n | n | x
COC(=O)Cn1ccc(N(C)C)c(C#N)c1=O | n | n | n | n | n | n | x
SMILES | FBA Mtb inh | Rv3671c inh | Mtb UGM inh | Mtb bLac sens | RecA intein inh | GDH-TPI inh | Rv3671c confirm | others
CC(C)(C)C1(C)OC(=O)C(=Cc2ccc(OCC(=O)Nc3ccccc3)cc2)C(=O)O1 (stereo not drawn) | n | n | n | n | n | n | x | DNA intercal FP=n
Cc1cc(NS(=O)(=O)c2ccc(Nc3nc(-c4sc(NC(=O)c5ccccc5)nc4C)cs3)cc2)no1 | x | 63 | n | n | n | x | 50
Cc1nn(Cc2ccccc2)c(C)c1NC(=O)c1ccc([N+](=O)[O-])cc1[N+](=O)[O-] | n | 166 | n | n | n | n | n
O=C(NCc1ccco1)c1cccc(Nc2nc3ccc(Br)cc3[nH]2)c1 | n | 40 | n | n | n | n | 44
CC(/C=C/c1ccco1)=N\NC(=O)C(O)c1ccccc1 (stereo not drawn) | n | n | n | n | n | n | x
C1CCN(c2nc(N3CCCC3)nc(N3CCNCC3)n2)C1 | x | x | x | x | n | x | x
Cc1cc(N)c2ccccc2n1 | n | n | n | n | n | n | x
Cc1cc2c(N)cccc2nn1 | n | 55 | n | n | 60 | n | n
Cc1ccccc1C(=O)NCCCc1ccccc1 | n | n | n | n | n | n | x
CN(C)c1cc(NC(=O)CNC(C)(C)C)c2ccccc2n1 | n | n | n | n | n | n | x
CC1CCN(S(=O)(=O)c2ccc3[nH]c(=O)c(=O)[nH]c3c2)CC1 | n | 62 | n | n | n | n | n
NC(=S)N/N=C1\CC(n2nnnc2-c2ccccc2Cl)C2COC1O2 (stereo not drawn) | n | n | n | n | n | n | x
CN1C(=O)NC(c2ccccc2[N+](=O)[O-])C2=C1CCCC2=O (stereo not drawn) | n | 74 | 12 | n | n | n | 38
Cc1cc(N)ccc1-n1c(C)ccc1C | n | 83 | n | n | n | n | n
CSc1nc(NCCCN(C)C)c2c3c(sc2n1)CN(C)CC3 | x | x | n | n | n | x | x
O=C(C1CC(c2ccccc2O)=NO1)N1CCCC1 (stereo not drawn) | n | n | n | n | n | n | x
CCCCn1c(NC(=O)c2ccccc2Cl)c(C#N)c2nc3ccccc3nc21 | n | n | n | u | n | n | x
O=[N+]([O-])c1ccc(S(=O)(=O)Nc2nc3ccccc3nc2Nc2ccccc2)cc1 | n | n | n | n | x | n | x
CCCc1cc(=O)oc2cc(C)cc(OCC(=O)NC3CCN(Cc4ccccc4)CC3)c12 | n | 125 | n | n | n | n | n
CCc1cc(=O)oc2cc(C)cc(OC(=O)c3ccco3)c12 | n | 58 | n | n | n | n | 78
Cn1c(O)c(/C=N/NC(=O)c2cc3ccccc3cc2O)c2ccccc21 | n | 47 | n | n | n | n | n
CN1/C(=C/C(=O)COC(=O)CN2C(=O)C3CC=CCC3C2=O)C(C)(C)c2ccccc21 (stereo not drawn) | n | x | x | x | x | n | x
Nc1ccc(Nc2nc3ccccc3[nH]2)cc1 | n | 50 | n | n | n | n | 46
Cc1cc(C)n2nc(SCC(=O)N/N=C/c3ccccn3)nc2n1 | n | 76 | n | n | n | n | n
Cn1c(/C(C#N)=C/c2ccc(-c3ccc(S(N)(=O)=O)cc3)o2)nc2ccccc21 | n | 47 | n | n | x | 40 | n
